Source: PubChem BioAssay
HEK293 viab – GF-AFC viability counterscreen for inhibitors of alpha-synuclein gene (SNCA) expression. actives 0.12% (n = 150,000). HEK-293-SNCA-luc viability, GF-AFC fluorescence, 24 h. Potency, µM (top dose mostly 57.1 µM), most hits filed as cytotoxic; note: nearly all actives have a fitted effect of over 30% in size
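Cytotoxicity counterscreen: after 24 h compound treatment of genome-edited SNCA-luciferase HEK-293 cells, live-cell protease substrate GF-AFC read by fluorescence after 30 min; activity scaled between DMSO (0%) and medium-only (-100%), curves Hill-fitted.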
IP6K1 inh – Primary qHTS assay for small molecule inhibitors of Inositol hexaphosphate kinase 1 (IP6K1) | Inositol hexakisphosphate kinase 1 (Homo sapiens), Q92551 | IP6K1 kinase, ADP-Glo luminescence, 2 h; active compounds read low | activity change, % (series mostly up to about 58 µM) | actives 0.81% (n = 140,000); in the data active = activity change below about -25%
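ADP-Glo luminescence measures ADP made by human IP6K1 during a 2 h RT reaction with ATP/IP6 (mix at 1.3 mM/130 uM); top library doses 57.5 and 19.1 uM final.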
KDM5B inh – Primary screen for KDM5B Histone Demethylases FDH-coupled qHTS; KDM5B demethylase, FDH-coupled NADH fluorescence (FDH is formaldehyde dehydrogenase); Lysine-specific demethylase 5B (Homo sapiens), Q9UGL1; Potency, µM (doses to about 57.7 µM), most hits filed as inhibitors; actives 2.6% (n = 220,000); AID 1347165, 2019; note: nearly all actives have a fitted effect of over 70% in size
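Measured: NADH fluorescence change, 30 min, RT. System: KDM5BΔAP 200 nM final, H3K4me3 peptide, α-KG, Fe(II), ascorbate, NAD⁺ plus FDH, pH 7.5 HEPES. Compounds: titrated, 10 min pre-incubation with enzyme.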
SNCA expr inhib – Primary qHTS assay for inhibitors of alpha-synuclein gene (SNCA) expression; HEK-293 SNCA-luciferase knock-in, luminescence, 24 h; actives 0.17% (n = 140,000); Potency, µM (top dose mostly 57.2 µM), usual class: inhibitors; note: nearly all actives have a fitted effect of over 45% in size
IP6K1 conf – Confirmatory qHTS assay for small molecule inhibitors of Inositol hexaphosphate kinase 1 (IP6K1) | Potency, µM (series often up to 49 µM), actives largely listed as inhibitors | actives 13% (n = 1,200) | shares compounds with IP6K1 inh | recombinant IP6K1 kinase, ADP-Glo luminescence, 2 h; note: nearly all actives have a fitted effect of over 65% in size
Numbers stand for hits; i = inactive; ? = inconclusive; nt = not tested or not shown; [ ] = remark or other dose. Compounds with a hit are over-represented: about 2.8% of the library has one in this group of screens. Unless noted, calls come from the whole dose curve; as a rule, active = well fitted curve in the direction sought with a large enough effect; inconclusive = small, poorly fitted or top-dose-only effect, or another doubt; inactive = no such curve, though single readings can be large; an effect the other way counts as inactive or inconclusive.

SMILES | HEK293 viab | IP6K1 inh | KDM5B inh | SNCA expr inhib | IP6K1 conf
CCCCNC(=O)C1CCC(C(=O)NCCCC)CC1 (configuration not stated) | nt | nt | i | nt | nt
COc1ccc(CCC(=O)NCc2ccc3c(c2)CCN3C(=O)c2ccc(Cl)cc2)cc1 | ? | -28 | i | i | i
Cc1ccc(-c2nc(S(=O)(=O)c3ccc(Cl)cc3)c(N3CCCCC3)o2)cc1 | i | -34 | ? | i | ?
CCn1c(CO)nnc1C1CC(NC(=O)Cn2ncc3ccccc32)C1 (configuration not stated) | i | i | i | i | nt
CCn1c2ccccc2c2cc(CN3CCN(Cc4ccccc4F)CC3)ccc21 | i | -26 | ? | i | i
CCOC(=O)C1CCCN(C(=O)c2ccc3c(c2)sc2nc(-c4cccc(OC)c4)cn23)C1 (configuration not stated) | i | -31 | ? | i | i
O=S(=O)(c1ccc(-c2cc(C(F)(F)F)on2)s1)N1CCN(c2cccc(Cl)c2)CC1 | i | -33 | i | i | i
Cc1c(NC(=O)c2sc3c([N+](=O)[O-])cccc3c2Cl)cccc1-c1nc2ccccc2o1 | i | -28 | i | i | i
CN1CCC(C(=O)N2Cc3ccccc3CC3(CCCCN3Cc3ccncc3)C2)CC1 (configuration not stated) | i | i | i | i | nt
COc1ccccc1NC(=O)c1c(NC(=O)c2ccccc2Cl)sc2c1CCC2 | i | -31 | i | i | i
CC(C)N(CC1CC1)C(=O)CC1COc2ccc(C(=O)N(C)C)cc2N1C (configuration not stated) | i | i | ? | i | nt
Cc1cc(-c2cnc(N)c3c(-c4ccc5scnc5c4)csc23)n(C)n1 | i | -31 | nt | nt | ?
O=C(O)CCc1ccnc(N2CCCC2)c1 | i | i | ? | i | nt
O=S(=O)(Nc1nc2ccccc2nc1N1CCCC1)c1ccc(F)cc1 | nt | nt | i | nt | nt
CC(=O)c1c(C)nn(C(C)CC(=O)N2CCc3c(nc(N)[nH]c3=O)C2)c1C (configuration not stated) | i | i | i | i | nt
Cc1ccccc1-c1noc(CNCc2nc3ccc(Cl)cc3[nH]2)n1 | i | i | i | i | nt
Cc1ccccc1Nc1nc(N)c(C(=O)c2ccccc2Cl)s1 | ? | -52 | i | i | 3.3µM
O=C(c1noc(-c2ccc(F)cc2)n1)N1CCN(c2ccc(Cl)cc2)CC1 | i | i | ? | i | nt
CC(=O)N1CCCN(c2ncnc3c2CN(C2CCCNCC2)C(=O)CN3C)CC1 (configuration not stated) | i | i | i | i | nt
COc1cccc(NC(=O)CSCc2cc(=O)c3ccc(C)c(C)c3[nH]2)c1 | i | -37 | i | i | ?
CC(=O)Nc1ccc(-c2csc(Nc3cc(C)ccc3C)n2)cc1 | nt | nt | i | nt | nt
CCOc1ccc(CC(=O)NC2CCN(c3cc(-c4ccccc4)[nH]n3)C2)cc1OCC (configuration not stated) | i | i | ? | i | nt
Cc1ccc2c(c1)N(C(=O)N1CCC(C(=O)NCCC3=CCCCC3)CC1)CC(C)O2 (configuration not stated) | i | -39 | i | i | i
CC(C)c1ccccc1NC(=O)Cn1cccc1-c1nc(-c2ccc(F)cc2)no1 | i | i | i | i | nt
Cn1cc(-c2cn(C)c(=O)n3cc(CNc4ccccc4)nc23)cn1 | i | i | i | i | nt
SMILES | HEK293 viab | IP6K1 inh | KDM5B inh | SNCA expr inhib | IP6K1 conf
Cc1cc(Nc2nc(-c3ccccc3)nc3ccccc23)n[nH]1 | i | -26 | nt | nt | ?
CCNc1nc2c(s1)C(c1cccc(F)c1)CC(=O)N2 (configuration not stated) | i | -71 | 25µM | i | 16µM
Cc1cc(C)cc(Nc2nc(-c3cccnc3)nc3ccccc23)c1 | nt | nt | i | nt | nt
FC(F)(F)Oc1ccc(-c2cnc([C@@H]3COCCN3Cc3ncc[nH]3)[nH]2)cc1 | i | i | i | i | nt
Cn1nccc1C(=O)N1CCCN(S(C)(=O)=O)c2ccccc21 | i | i | i | i | nt
Cc1ccccc1C(=O)Nc1cccc(-c2nc3cccnc3s2)c1 | i | -29 | ? | i | ?
COc1cc(OC)cc(-n2c(=O)c3ccccc3n(Cc3ccccc3C#N)c2=O)c1 | i | -28 | i | i | i
COc1cc(O)cc(/C=C/c2cccc(O)c2)c1 | i | -45 | nt | nt | ?
COCCNC(=O)c1cc(-c2ccc(OC)cc2)nc2c1c(C)nn2-c1ccccc1 | i | i | ? | i | nt
Cc1nn(C)c(C)c1-c1ccnc(NCCC2(O)CCN(C)CC2)n1 | i | i | ? | i | nt
